Article PMC4552634, “A New Set of Chemical Starting Points with Plasmodium falciparum Transmission-Blocking Potential for Antimalarial Drug Discovery” (PLoS ONE, 2015)
Where two headings read alike, the source gives them in different places. Among all 13,000 compounds or so, about 3,200 (25%) showed an effect of 50% or more. This is one part of the list.

Test system: P. falciparum stage V gametocytes
Parameters: BacTiter-Glo ATP luminescence viability of purified stage V gametocytes in 384-well plates, per cent inhibition versus DMSO
Settings: 48 h, 5 µM, inhibitor

SMILES	% Inhibition	% Inhibition (% Inhibition)
O=C(O)C(F)(F)F.c1ccc2[nH]c(-c3ccc(-c4ccc(CN5CCN(CCN6CCOCC6)CC5)cc4)cc3)nc2c1 [TCMDC-133928]	-28.02%	
Cc1cc(N(C)CCN(C)C)nc(Nc2ccc(Br)cc2)n1 [TCMDC-137013]	18.91%	
CO/C(=C\C=C\c1cc2cc(Cl)c(Cl)cc2[nH]1)C(=O)NCC(C)(C)CN(C)C [TCMDC-139037]	-32.83%	
Cc1cc(Cl)c(S(=O)(=O)NC2CCCC2)cc1OCC(=O)NC1CCCCC1 [TCMDC-124353]	26.39%	
CCn1ncc2c(NC3CCOCC3)c(CNC(=O)c3ccnn3C)c(C)nc21 [TCMDC-136560]	97.63%	
COc1cc2ccccc2c(OC)c1CCNCCCCNCCc1c(OC)cc2ccccc2c1OC [TCMDC-137842]	116.9%	
CC[C@H]1CN2CC[C@@H]1C[C@H]2[C@H](O)c1cc(N2CCSCC2)nc2ccc(OC)cc12 [TCMDC-141424]	79.98%	
CC(C)C(C)(C#N)NC(=O)CSc1nc2ccc([N+](=O)[O-])cc2s1 (stereo not drawn) [TCMDC-123610]	79.56%	
CC(Cc1ccc(NC(=O)c2ccc(CNCc3ccccc3)cc2)cc1)N(CCc1cccc(Cl)c1)C(=O)OC(C)(C)C (stereo not drawn) [TCMDC-139859]	-24.54%	
CCN(c1ccc(F)cc1)S(=O)(=O)c1cc(Br)cc2c1N(C(=O)C1CC1)CC2 [TCMDC-123802]	-9.966%	
COc1c(CCNCCCCNCCc2cc(Cl)c3ccccc3c2OC)cc(Cl)c2ccccc12 [TCMDC-137869]	105.2%	
CC(C)Sc1nncc(-c2cnnc(SC(C)C)n2)n1 [TCMDC-123740]	3.174%	
Cc1c(CCNC(=O)CCCN2CC(C)CC(C)C2)c2ccccc2n1C (stereo not drawn) [TCMDC-131457]	10.13%	
O=c1cc(NCCCNCc2ccc(C(F)(F)F)c(F)c2)[nH]c2ccccc12 [TCMDC-139428]	-42.45%	
COC(=O)c1sccc1NC(=S)NC1CCC(CN2CCC(c3c[nH]c4ccccc34)CC2)CC1 (stereo not drawn) [TCMDC-140202]		68.17%
CCCC[C@H](NC(=O)OC(C)(C)C)C(=O)Nc1ccc(Cc2ccc(NC(=O)[C@H](CCCC)NC(=O)OC(C)(C)C)cc2)cc1 [TCMDC-131870]	-71.66%	
COc1ccc2nc3cc(Cl)ccc3c(NCCO)c2c1 [TCMDC-124272]	0.5882%	
Cc1ccc(C2(C)CN(CCCOc3cccc(-c4ccc(C(=O)NC(C)C)cc4)c3)CCO2)cc1 (stereo not drawn) [TCMDC-134386]	27.16%	
Fc1cccc(Cn2ncc3cc(Nc4ncnc5sc(C#Cc6ncc[nH]6)cc45)ccc32)c1 [TCMDC-135428]	-11.76%	
Cc1ccc(C(=O)Nc2cc(S(=O)(=O)N3CCCC3)ccc2OCC(F)(F)F)cc1 [TCMDC-124325]	-29.62%	
CC(C)(CNC(=O)[C@H]1CCCN1)c1nc(-c2ccc(Cl)c(O)c2)c(-c2ccncc2)[nH]1 [TCMDC-141060]	-63.79%	
O=C(N[C@@H](Cc1ccccc1)C(=O)NCCN1CCCCC1)c1ccc(O)c(-c2ccc(Cl)c(Cl)c2)c1 [TCMDC-140859]	10.94%	
O=S(=O)(Nc1ccc(CCN2CCC(N3CCCCC3)CC2)cc1)c1ccc2ccccc2c1 [TCMDC-134079]	52.17%	

SMILES	% Inhibition	% Inhibition (% Inhibition)
Cc1ccc(N2CCN(CCCCNC(=O)c3ccc(NC(=O)c4ccc(Cl)cc4)cc3)CC2)c(C)c1 [TCMDC-138507]	8.523%	
NCC1CCCN1Cc1ccc(-c2ccc(-c3nc4ccccc4[nH]3)s2)cc1 (stereo not drawn) [TCMDC-132988]	37.26%	
COc1ccccc1CCNc1nc(C)cc(N[C@@H](CC(C)C)C(=O)Nc2ccccc2)n1 [TCMDC-134808]	19.68%	
Cc1cc(-c2nc3ccc(CN4CCN(C)CC4)cc3[nH]2)nn1Cc1cc(Cl)ccc1OCc1ccccc1 [TCMDC-136883]	19.79%	
CCc1ccc(-c2nc3cc(NC(=O)c4cc([N+](=O)[O-])cc([N+](=O)[O-])c4)ccc3o2)cc1 [TCMDC-124220]	-7.299%	
COc1cccc(CCc2ccc(O)c3c2C[C@H]2C[C@H]4[C@H](N(C)C)C(=O)C(C(N)=O)=C(O)[C@@]4(O)C(=O)C2=C3O)c1 [TCMDC-138636]	7.419%	
S=C(Nc1ccc2c(c1)OCCO2)NC1CCC(CN2CCC(c3c[nH]c4ccccc34)CC2)CC1 (stereo not drawn) [TCMDC-140187]		28.79%
Cc1ccc(CNC(=O)[C@H](Cc2ccccc2)Nc2cc(C)nc(NCc3ccccc3C)n2)cc1 [TCMDC-134905]	48.7%	
O=C(c1c(-c2[nH]c3ccccc3c2C(=O)C(F)(F)F)[nH]c2ccccc12)C(F)(F)F [TCMDC-125831]	0.8709%	
COc1cc(-n2c(CN3CCCC3)nc3cc(-c4ccc(Cl)cc4)sc3c2=O)ccc1OCCN1CCCC1 [TCMDC-135298]	36.8%	
Cc1n[nH]c2ccc(-c3ccc4nccc(N5CCC(N)CC5)c4c3)cc12 [TCMDC-134315]	105.4%	
Cc1ccc(NC(=O)C(C)Sc2n[nH]c(-c3ccccc3Br)n2)cc1 (stereo not drawn) [TCMDC-125166]	75.62%	
CN1CCC(Oc2ccc(CN3CC[C@H](NC(=O)c4ccc(Cl)c(Cl)c4)C3)cc2Cl)C1 (stereo partly drawn) [TCMDC-140276]	27.21%	
C=CCOC(=O)N1CCC(CNCc2cccc(-c3cccc(-c4nc5cccc(C)c5[nH]4)c3)c2)C1.O=C(O)C(F)(F)F (stereo not drawn) [TCMDC-133038]	-20.08%	
CC(CNc1nc(NCC(c2ccccc2)c2ccccc2)c2[nH]cnc2n1)c1ccccc1 (stereo not drawn) [TCMDC-131859]	-14.76%	
O=C(NCC1CCC(C(=O)NCCc2ccc(Cl)c(Cl)c2)CC1)c1ccc(O)c(-c2ccc(Cl)c(Cl)c2)c1 (stereo not drawn) [TCMDC-140893]	30.85%	
CCOc1c(OC)ccc2c1CCN(CCN1CCC(CNC(=O)c3ccc(-c4ccc(C(F)(F)F)cc4)cc3)CC1)C2 [TCMDC-138806]	11.85%	
S=C(Nc1ccc2c(c1)OCCO2)NC1CCC(CN2CCC(c3c[nH]c4ccccc34)CC2)CC1 (stereo not drawn) [TCMDC-140205]		-9.163%
CCN1CCN(c2cc(C)c3cc(NC(=O)c4cccc(C(F)(F)F)c4)ccc3n2)CC1 [TCMDC-125572]	-33.11%	
COc1ccc(O)c(C(=O)c2cc(C(=O)NCCc3ccccc3)c(=O)n(CCc3ccccc3)c2)c1 [TCMDC-125435]	-12.88%	
CC(=O)N1N=C(c2ccc(Cl)cc2)Sc2c1nc(-c1ccccc1)n2C(C)=O [TCMDC-124899]	80.4%	
O=C(Nc1cccc(Cl)c1)N(CCCn1ccnc1)Cc1csc(-c2ccc(CNCc3ccccc3)cc2)n1 [TCMDC-141796]	19.94%	
CC1=C(C(=O)Nc2cc3cn[nH]c3cc2F)C(c2ccc(Cl)c(NS(C)(=O)=O)c2)CC(=O)N1 (stereo not drawn) [TCMDC-136204]	27.6%	

SMILES	% Inhibition	% Inhibition (% Inhibition)
O=S(=O)(c1ccccc1)C1CC1 [TCMDC-132010]	2.082%	
COc1ccccc1CCNc1nc(C)cc(N[C@@H](Cc2ccccc2)C(=O)NCc2cccc(F)c2)n1 [TCMDC-134893]	92.55%	
O=C(Cc1ccccc1)NC(CCN1CCC(NC(=O)c2ccc(Cl)cc2)CC1)c1ccc(Cl)c(Cl)c1 (stereo not drawn) [TCMDC-141709]	-3.295%	
Oc1cccc(C2CCCN(Cc3cccc4cc[nH]c34)C2)c1 (stereo not drawn) [TCMDC-134419]	-7.919%	
CC1CCC(C(C)C)C(OC(=O)CSc2nnc3c(n2)[nH]c2ccccc23)C1 (stereo not drawn) [TCMDC-124002]	54.66%	
c1ccc(Oc2ccc(Nc3ccnc4cc(-c5ccc(CN6CCOCC6)o5)ccc34)cc2)nc1 [TCMDC-138424]	11.61%	
Cc1ccc(O)cc1Nc1ccnc2ccc(C(C)(C)C)cc12 [TCMDC-138885]	-11.57%	
O=C(Nc1cccc(CN2CCCN(Cc3ccc(O)cc3)CC2)c1)c1ccc2ccccc2n1 [TCMDC-141860]	34.74%	
c1ccc(CN2CCC(NCc3ccc(-c4cncc5ccccc45)cc3)CC2)cc1 [TCMDC-134153]	14.12%	
Cc1ccc(F)c(OCC2CCN(c3ncc(C(=O)NC4CC4)cc3Cl)CC2)c1 [TCMDC-134038]	21.14%	
Cc1cc(C)c(S(=O)(=O)N2CCCCC(c3cccc(C(F)(F)F)c3)=N2)c(C)c1 [TCMDC-134550]	-57.26%	
O=c1cc(NCCCNCc2cc3c(Cl)cccc3s2)[nH]c2ccccc12 [TCMDC-140333]	-87.93%	
CC(=O)Nc1ccc(C(=O)Nc2cccc(-c3ccc(-c4nc5cc(C(F)(F)F)ccc5[nH]4)s3)c2)cn1 [TCMDC-136825]	32.63%	
CN1CCN(c2ccc(Nc3ccnc4ccc(-c5ccccc5)cc34)cc2)CC1 [TCMDC-123917]	-37.23%	
COc1ccc(CCNCc2ccc3nc(N)c(C)cc3c2)cc1 [TCMDC-138098]	30.17%	
c1ccc2sc(Sc3ncnc4sccc34)nc2c1 [TCMDC-125539]	99.53%	
COC(=O)c1sccc1NC(=S)NC1CCC(CN2CCC(c3c[nH]c4ccccc34)CC2)CC1 (stereo not drawn) [TCMDC-140184]		87.69%
N=C(/N=C(/NCCCCCCN/C(=N\C(=N)Nc1ccc(Cl)cc1)N1CCOCC1)N1CCOCC1)Nc1ccc(Cl)cc1 [TCMDC-131813]	108.7%	
Cn1cncc1-c1ccc2c(-c3ccsc3)cnc(N)c2c1 [TCMDC-135368]	3.201%	
CN1CCN(c2ccnc3ccc(NC(=O)Cc4ccc5ccccc5c4)cc23)CC1 [TCMDC-139351]	4.671%	
CC[C@H]1CN2CC[C@@H]1C[C@H]2[C@H](O)c1ccnc2ccc(Cl)cc12 [TCMDC-141353]	-5.728%	
Cc1cc(N[C@@H](Cc2ccccc2)C(=O)Nc2ccccc2)nc(NCCN2CCCC2)n1 [TCMDC-134925]	33.54%	
Cc1nc(NCc2ccccc2)cc(NCC(O)c2ccc(O)cc2)n1 (stereo not drawn) [TCMDC-135163]	19.67%	
